# Source: PubChem BioAssay
# Where “and” joins values, the source holds several entries; their conditions need not be identical. Identical values can stand only once. Some compounds were tested as several samples or in several runs, with calls that do not always agree. Calls of active or inactive are those of the source. Unless noted, how the calls were made is not given here.
# Tests used:
# [1] = tested on: Wnt5a (protein binding on small-molecule microarray); assay: small molecules binding Wnt5a protein – biophysical, small-molecule microarray, 635/667 nm fluorescence, primary screen (AID 1142); settings: 635 nm fluorescence, higher = more signal;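 further: fluorescence read at 667 nm with signal to noise per printed feature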
# [2] = ATP-based viability of Huh7 replicon cells – cell-based, CellTiter-Glo luminescence, basal, 48 h, cytotoxicity control for HCV replication inhibitor project, primary screen (AID 1143); settings: higher = more signal, called active from +8 up or from −8 down;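 further: Huh7 hepatoma cells carrying a hepatitis C replication reporter with no stimulus; test concentration not given here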
# [3] = Pseudomonas biofilm growth suppression – PAO1 strain, BacTiter-Glo luminescence, LB-PBS, primary screen (AID 1144); settings: P. aeruginosa PAO1 biofilm, 12 h, higher = more signal
# [4] = basal CRE-LacZ reporter activity in PC12 – cell-based, unstimulated, primary screen (AID 1145); settings: no forskolin, luminescence, 4.5 h, higher = more signal, called active from +8 up or from −8 down
# [5] = forskolin-driven CRE-LacZ activity in PC12 – cell-based, CRE-LacZ reporter, forskolin-stimulated, primary screen (AID 1146); settings: luminescence, 4.5 h, higher = more signal, called active from +8 up or from −8 down;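 further: PC12 cells with 6xCRE LacZ reporter stimulated by forskolin 10 µM; beta-galactosidase reporter signal reflecting CREB driven transcription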
# [6] = biological target: Streptavidin (Streptomyces avidinii) (UniProt P22629); assay: compounds binding control protein streptavidin – biophysical, small-molecule microarray, 635/667 nm fluorescence, artefact control for SMM compound annotation, primary screen (AID 1147); settings: higher = more signal;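 further: signal reflects streptavidin binding to arrayed compounds as a control protein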
# [7] = probe aInhba binding on compound microarray – biochemical, small-molecule microarray, 635/667 nm fluorescence, primary screen (AID 1148); settings: higher = more signal;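 further: score merges 667nm spot fluorescence with signal-to-noise for antibody binding to printed compounds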
# Torsin-1A (Homo sapiens) [8] = biological target: Torsin-1A (Homo sapiens) (UniProt O14656); assay: TOR1A wild-type binding on microarray – cell lysate, small-molecule microarray, lysate, 635/667 nm, primary screen (AID 1149); settings: COS7 hTOR1A-WT lysate, 635 nm fluorescence, higher = more signal
# Torsin-1A (Homo sapiens) [9] = biological target: Torsin-1A (Homo sapiens) (UniProt O14656); assay: torsin A mutant lysate binding on microarrays – cell lysate, small-molecule microarray, COS7 lysate, 635/667 nm fluorescence, primary screen (AID 1150); settings: COS7 hTOR1A mutant lysate, 635 nm fluorescence, higher = more signal;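 further: score pools 667 nm emission and signal to noise measuring lysate protein binding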
# [10] = tested on: Sonic hedgehog protein (Shh); assay: Sonic hedgehog microarray binding compounds – biochemical, small-molecule microarray, 635/667 nm fluorescence, primary screen (AID 1151); settings: 635 nm fluorescence, higher = more signal;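 further: Shh protein binding to compounds spotted on small-molecule microarray slides; score combines spot fluorescence intensity with signal-to-noise across triplicate slides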
# Torsin-1A (Homo sapiens), sequence (O14656 whole entry, looked up): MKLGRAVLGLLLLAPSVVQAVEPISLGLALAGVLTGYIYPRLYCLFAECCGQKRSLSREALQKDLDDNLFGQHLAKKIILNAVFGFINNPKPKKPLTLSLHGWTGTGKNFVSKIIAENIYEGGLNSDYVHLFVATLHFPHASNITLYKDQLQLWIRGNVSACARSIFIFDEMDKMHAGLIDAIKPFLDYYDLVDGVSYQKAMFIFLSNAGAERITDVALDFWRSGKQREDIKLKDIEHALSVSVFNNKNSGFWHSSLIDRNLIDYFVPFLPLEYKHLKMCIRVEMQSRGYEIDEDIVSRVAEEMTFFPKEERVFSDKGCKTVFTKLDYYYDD
# Streptavidin (Streptomyces avidinii), sequence (P22629 whole entry, looked up): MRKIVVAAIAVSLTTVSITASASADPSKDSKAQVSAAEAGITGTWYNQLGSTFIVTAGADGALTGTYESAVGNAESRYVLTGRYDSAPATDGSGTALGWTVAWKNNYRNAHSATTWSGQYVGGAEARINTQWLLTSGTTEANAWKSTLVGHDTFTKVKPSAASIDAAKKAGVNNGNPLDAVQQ
SMILES,composite z-score [1],z-score [2],z-score [3],z-score [4],z-score [5],composite z-score [6],composite z-score [7],composite z-score (Torsin-1A (Homo sapiens) [8]),composite z-score (Torsin-1A (Homo sapiens) [9]),composite z-score [10]
Cc1ccc(S(=O)(=O)N[C@H]2COC(=O)[C@@H](Cc3ccccc3)NC(=O)[C@@H](C)COC(=O)CC=C[C@@H]2C)cc1,0.089 and 0.0949,0.0143 (inactive) and -1.15 (inactive),-0.166 (inactive) and -1.8 (inactive),-0.746 (inactive) and 0.834 (inactive),-0.899 (inactive) and -0.0204 (inactive),-0.236 and -0.154,-0.234 and -0.158,0.143 and 0.354,0.254 and 0.289,1.07 and 1.29
C=CCN(CCCCC)C(=O)C1N(C(C)(C)CO)C(=O)C2C(C(=O)O)C3C=CC21O3 (stereo not given),-0.912 and -0.258,0.879 (inactive) and 1.06 (inactive),1.13 (inactive) and 1.98 (inactive),-0.0737 (inactive) and -0.484 (inactive),-0.0682 (inactive) and 0.563 (inactive),-1.6 and -1.67,-0.213 and -0.0791,-3.01 and -1.59,-2.24 and -1.18,-0.99 and -0.61
C=CCN(C(=O)C1N(C(C)(C)CO)C(=O)C2C(C(=O)O)C3C=CC21O3)C(C)(C)C (stereo not given),-1.52 and -0.697,-0.037 (inactive) and -0.67 (inactive),1.58 (inactive) and 1.05 (inactive),0.471 (inactive) and 0.996 (inactive),0.0027 (inactive) and -0.21 (inactive),-1.86 and -1.52,-0.271 and -0.302,-3.46 and 0.256,-2.89 and 0.829,-2.51 and -1.85
C=CCN(Cc1ccccc1)C(=O)C1N(c2c(Cl)cccc2CO)C(=O)C2C(C(=O)O)C3C=CC21O3 (stereo not given),-0.597 and -1.05,-0.634 (inactive) and -0.0943 (inactive),-2.23 (inactive) and -0.0736 (inactive),-0.619 (inactive) and -0.216 (inactive),-1.1 (inactive) and 0.577 (inactive),-1.38 and -2.19,-0.182 and -0.364,-0.986 and -1.77,-1.2 and -1.14,-0.796 and -0.69
O=C(NN=C1C[C@@H](O)[C@@H](O)[C@@H]2[C@@H]3C(=O)N(Cc4ccc5c(c4)OCO5)C(=O)[C@@H]3CC[C@H]12)OCc1ccccc1,0.627,0.0294 (inactive),1.54 (inactive),-1.29 (inactive),0.383 (inactive),-0.872,-0.0245,2.05,0.392,-0.858
C=CCN(C(=O)C1N(CCOCCO)C(=O)C2C(C(=O)O)C3C=CC21O3)C(C)(C)C (stereo not given),-0.908 and -0.886,-0.773 (inactive) and -0.325 (inactive),-0.000915 (inactive) and -1.27 (inactive),-0.627 (inactive) and 0.0605 (inactive),-0.581 (inactive) and 0.0532 (inactive),-0.875 and -0.873,-0.179 and -0.319,-1.93 and -2.63,-2.59 and -1.82,-0.783 and -1.34
C=CCN1C(=O)[C@]2(O[C@H](CCn3cc(CCO)nn3)[C@@H]([Si](C)(C)c3ccc(OC)cc3)[C@@H]2C)c2cc(N3C(=O)c4cccc5cccc3c45)ccc21,0.684 and 0.279,-8.04 (active) and -7.97 (inactive),-0.475 (inactive) and -0.111 (inactive),29.7 (active) and 37.9 (active),-4.15 (inactive) and -3.89 (inactive),0.377 and 0.732,-0.0719 and -0.0986,0.317 and 0.0769,0.398 and 0.254,1.21 and 1.38
CCCNC(=O)OC[C@H]1O[C@H](CCON=C(C)CCC(=O)OC[C@H]2O[C@H](C#Cc3ccccc3)C=C[C@@H]2Oc2ccc(C)cc2)C=C[C@@H]1Oc1ccc(OC)cc1,-0.284,-0.538 (inactive),-0.145 (inactive),-0.729 (inactive),0.872 (inactive),1.07,-0.103,-0.474,-0.352,0.0277
C=C[C@@H](OC)[C@H](O)c1ccc(OCCO)cc1,-0.825 and -0.361,0.423 (inactive) and -2.25 (inactive),-0.765 (inactive) and -0.622 (inactive),-0.883 (inactive) and -0.184 (inactive),-0.812 (inactive) and -1.15 (inactive),-0.912 and -1.1,-0.271 and -0.128,-1.95 and -1.96,-2.39 and -0.212,0.18 and -0.247
O=C1[C@H]2[C@H]3[C@H](O)[C@H](O)CC(=NOCc4ccccc4)[C@H]3CC[C@H]2C(=O)N1Cc1ccccc1,0.0003,-5.42 (inactive),-0.788 (inactive),0.796 (inactive),0.888 (inactive),0.725,-0.257,0.119,0.358,0.659
C=CCN(Cc1ccccc1)C(=O)C(c1cccs1)N(C(=O)/C=C\C(=O)O)c1c(Cl)cccc1CO (stereo not given),-0.835 and -0.796,-0.109 (inactive) and 0.446 (inactive),-1.78 (inactive) and 0.911 (inactive),-1.44 (inactive) and 0.191 (inactive),-0.418 (inactive) and -0.107 (inactive),-1.7 and -1.08,-0.154 and -0.176,-2.82 and -2.49,0.702 and -1.72,-0.877 and -0.78
C=CCN(CCCCC)C(=O)C(c1cccs1)N(C(=O)/C=C\C(=O)O)c1c(Cl)cccc1CO (stereo not given),-0.473 and -1.02,0.497 (inactive) and 0.165 (inactive),0.858 (inactive) and 2.29 (inactive),0.605 (inactive) and -0.212 (inactive),1.2 (inactive) and 0.266 (inactive),-1.34 and -1.63,-0.202 and -0.233,-2.37 and -3.28,-0.23 and -2.06,-1.14 and -0.909
CC(C)=NOC[C@@H](O)COCc1ccco1,-0.0761,0.326 (inactive),-0.209 (inactive),-1.71 (inactive),-0.619 (inactive),-0.499,-0.003,-0.469,2.08,0.712
COC(=O)C1=C(C)N(Cc2ccccc2)[C@]23O[C@](C(=O)OC)(C(=O)N2[C@@H]1c1ccccc1)[C@H]1C(=O)N(C)C(=O)[C@H]13,0.0757 and 0.142,-1.01 (inactive) and -1.34 (inactive),0.225 (inactive),3.17 (inactive) and 0.019 (inactive),-0.735 (inactive) and -1.7 (inactive),0.412 and 0.0225,-0.278 and -0.179,0.314 and 0.263,0.691 and 0.524,0.548 and 0.736
COC(=O)[C@@]1(Cc2ccc(F)cc2)[C@H]2c3cc(C(=O)N4CCCC4)n(Cc4c(CO)[nH]cc(C)c4=O)c3C[C@H]2CN1C(=O)c1ccccc1,2.18 and 0.117,-1.28 (inactive) and -0.88 (inactive),-0.0556 (inactive) and 0.0252 (inactive),0.762 (inactive) and 0.962 (inactive),3.71 (inactive) and 3.05 (inactive),0.418 and -0.248,1.24 and 0.131,0.113 and -0.501,0.797 and 0.232,-0.552 and -0.661
CCCNC(=O)OC[C@H]1O[C@H](CCON=C(C)CCN2CCc3nc(-c4ccccc4)c(-c4ccccc4)cc3C2)C=C[C@@H]1Oc1ccc(OC)cc1,0.156,-0.81 (inactive),-0.158 (inactive),2.49 (inactive),-0.113 (inactive),0.114,-0.152,0.479,0.302,0.449
COC(=O)[C@@]1(Cc2ccc(OC)cc2)[C@H]2c3cc(C(=O)N(C)C)n(Cc4ccc(O)c(OC)c4)c3C[C@H]2CN1C(=O)c1ccccc1,0.0905 and 0.294,-1.03 (inactive) and -2.86 (inactive),0.209 (inactive) and 0.769 (inactive),0.583 (inactive) and 0.197 (inactive),0.217 (inactive) and -0.742 (inactive),1.09 and 0.758,0.293 and 0.714,0.934 and 0.0765,0.692 and 0.318,1.02 and -0.291
COC(=O)C1=C(C)N(Cc2ccccc2)C2=C3C(=O)N(C)C(=O)[C@@H]3[C@@](O)(C(=O)OC)C(=O)N2[C@@H]1c1ccccc1,0.147 and 0.126,0.961 (inactive) and -0.294 (inactive),-0.153 (inactive) and -0.448 (inactive),2.18 (inactive) and 0.992 (inactive),-0.152 (inactive) and -0.755 (inactive),0.378 and 0.131,0.038 and 0.0173,0.154 and 0.161,0.491 and 0.207,-0.004 and 0.436
C=C[C@@H](C)[C@@H](O)c1ccc(O)c2ccccc12,0.0168 and -0.729,0.61 (inactive) and -1.13 (inactive),-0.647 (inactive) and -0.589 (inactive),2.68 (inactive) and -0.3 (inactive),3.22 (inactive) and 5.31 (inactive),-1.28 and -0.645,-0.304 and -0.278,-1.2 and -1.52,-1.14 and -0.798,-0.103 and 0.297
COC(=O)C1=C(C)N(Cc2ccccc2)C2=C(C(C)=O)[C@H](c3ccccc3)[C@@](O)(C(=O)OC)C(=O)N2[C@@H]1c1ccccc1,0.142 and -0.0685,-0.912 (inactive) and -3.17 (inactive),-1.5 (inactive),1.1 (inactive) and 0.916 (inactive),-0.213 (inactive) and -0.284 (inactive),0.499 and -0.212,0.105 and -0.171,0.576 and -0.313,0.9 and -0.211,0.686 and 0.16
CCCC[C@@H]1CN2[C@@H](CC[C@@H](C)[C@@H]2c2ccc(Br)cc2)C(=O)O1,-0.0248 and 0.0673,-0.216 (inactive) and -0.116 (inactive),0.283 (inactive) and 1.16 (inactive),-0.704 (inactive) and 1.1 (inactive),0.693 (inactive) and 0.189 (inactive),0.119 and 0.117,-0.101 and 0.0074,0.434 and -0.0758,0.458 and 0.139,0.611 and 0.993
C=CCN(CCCCC)C(=O)C1N(c2c(Cl)cccc2CO)C(=O)C2C(C(=O)O)C3C=CC21O3 (stereo not given),-0.65 and -1.3,0.0928 (inactive) and -0.313 (inactive),-0.568 (inactive) and -0.00991 (inactive),0.467 (inactive) and 0.199 (inactive),0.209 (inactive) and -0.0386 (inactive),-1.41,-0.258 and -0.152,-1.44 and -3.52,-1.09 and -2.63,-0.333 and -1.79
